# Compound activity from PubChem.
# D1 potentiator – human D1 dopamine receptor positive modulation. P21728. HEK293 TREx D1 cells, calcium flux, dopamine EC20 potentiation. AID 504651. potentiation, % at 10 µM. 360,000 compounds, 0.036% hits; in the data active = potentiation above about 30%; note: 0% is about no effect
# Target sequence (P21728 whole entry, looked up): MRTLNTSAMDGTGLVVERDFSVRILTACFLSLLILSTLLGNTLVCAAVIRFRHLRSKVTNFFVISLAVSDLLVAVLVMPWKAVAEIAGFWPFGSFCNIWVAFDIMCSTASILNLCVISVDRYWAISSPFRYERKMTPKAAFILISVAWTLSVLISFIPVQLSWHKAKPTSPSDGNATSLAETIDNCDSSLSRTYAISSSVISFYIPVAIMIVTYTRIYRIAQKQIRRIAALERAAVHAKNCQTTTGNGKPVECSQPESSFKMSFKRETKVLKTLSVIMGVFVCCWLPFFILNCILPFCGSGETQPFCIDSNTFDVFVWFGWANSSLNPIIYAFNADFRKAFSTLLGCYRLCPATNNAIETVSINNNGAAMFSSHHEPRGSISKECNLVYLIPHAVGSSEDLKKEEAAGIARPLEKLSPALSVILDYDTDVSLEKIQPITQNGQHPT
# DRD3 antagonist – D3 dopamine receptor (human) antagonism; max response, negative = inhibition, %; P35462; 360,000 compounds, 2.5% hits; D3R cells, DiscoveRx beta-arrestin luminescence, antagonist mode; active compounds read low; in the data active = max response below about -50%; inconclusive = no clear call, values can overlap the other calls; note: % is set by controls: 0 for no effect and ±100 for the full control effect
#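 Cells plated overnight at 1500 cells/well, then exposed to library compounds with dopamine controls for 90 minutes at 37 degrees C. DiscoveRx reagent added for 30–60 minutes at room temperature; luminescence read, quantitative HTS format.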
# DRD3 agonist – agonists of human D3 dopamine receptor | max activation, % | D3R DiscoveRx beta-arrestin cells, luminescence, 90 min | 410,000 compounds, 0.58% hits | AID 652048; in the data active = max activation above about 30%; note: 0% is about no effect
#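 Agonist-mode cell screen: cells plated at 1500/well and incubated overnight at 37 °C, then exposed to library compounds for 90 min at 37 °C. Detection reagent was added for 30–60 min at room temperature, and luminescence was read.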
# D1 ag – human D1 receptor agonism; AID 504660; HEK293 T-REx D1 cells, calcium flux, agonist mode; P21728; 360,000 compounds, 1% hits; activation, % at 2 µM; in the data active = activation above about 30%; note: 0% is about no effect
#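 Tetracycline-induced HEK293 TREx D1 cells, force-coupled to calcium signalling, were dye-loaded with a no-wash calcium kit. Compound was pin-added after a 10 s baseline. Fluorescence was read kinetically at 1 cycle/s for 180 s, with calcium rises flagged as agonism.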
# D1 antagonist – blocks dopamine activation of the human D1 receptor | 360,000 compounds, 3.2% hits | activity change, negative = inhibition, % at 10 µM | P21728 | HEK293 TREx D1 cells, calcium flux, dopamine EC80; active compounds read low; in the data active = activity change below about -30%; note: % is set by controls: 0 for no effect and ±100 for the full control effect
#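 Inducible Hek293 Trex D1 cells (tetracycline, overnight, 30 C). Calcium dye 30–90 min RT. Antagonist mode: EC80 dopamine added after 180 s compound read.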
# Active calls of the source: *; ? = inconclusive; nt = no result given. Only some compounds are listed: those with a hit (about 6.1% of all), similar ones and a draw of the others.
SMILES,D1 potentiator,DRD3 antagonist,DRD3 agonist,D1 ag,D1 antagonist
Nc1nc(Nc2cc(F)cc(F)c2)nc(NC2CCCC2)n1,0.8,nt,nt,3.2,25.4
COC(=O)c1cccc(NS(=O)(=O)c2cccs2)c1C,-3.3,8.8,-10.0,1.1,-0.5
COc1ccc(N(CC(=O)N/N=C/c2cccnc2)S(=O)(=O)c2ccccc2)c(OC)c1,-13.3,-0.5,-7.0,5.3,-15.0
COC(=O)c1ccc(OCC(O)CN2C(=O)c3ccccc3C2=O)cc1 (centres undefined),-10.6,0.1,-0.2,2.6,-30.6*
CCOc1ccccc1CNCCNCC(C)O (centres undefined),6.2,-25.6,-12.1,0.4,12.5
O=C(CSc1nnc(-c2ccncc2)n1-c1ccccc1)NCC1CCCO1 (centres undefined),-8.2,5.5,3.4,2.6,-50.7*
COc1ccc(N2CCN(C(=O)c3ccc(Cl)c(S(=O)(=O)N4CCOCC4)c3)CC2)cc1,nt,2.0,6.2,nt,nt
CCOc1ccc(C(=O)c2cn(Cc3ccc(Cl)cc3)c3cc(OC)c(OC)cc3c2=O)cc1,1.2,nt,-10.1,-1.1,-4.2
Cc1ccc(OCCC(=O)OCC(=O)N2CCN(S(=O)(=O)c3ccc(C)cc3)CC2)cc1,-6.3,-10.2,4.3,16.6,-12.5
COc1cccc(CN2CCC(N(CCc3ccccc3)Cc3ccccc3)CC2)c1OC,-1.1,-85.0*,-10.8,0.8,-6.4
N=C1N(c2ccccc2)C(=S)C(=Nc2ccccc2)N1c1ccccc1,nt,-61.3*,-10.6,nt,nt
Cc1nn(-c2ccc(C(=O)NCC(c3ccco3)N3CCCC3)cc2)c(C)c1Cl (centres undefined),-4.3,-7.1,57.5*,7.4,19.8
O=C1CCCCc2cc(O)c(O)cc21,nt,-1.8,52.3*,nt,nt
O=C(Nc1ccc(N2CCOCC2)c(Cl)c1)c1ccc(Cl)cc1,-5.0,4.5,1.8,13.6,-30.6*
CS(=O)(=O)N(CC(=O)N1CCOCC1)c1ccccc1,-1.2,11.7,0.5,0.9,-10.3
CCC1=NN(C(=O)C(=O)NCCc2ccccc2)C(O)(C(F)(F)F)C1 (centres undefined),-12.4,-64.6*,-15.6,0.5,4.9
COc1cc(/C=C/CN2CCN(Cc3ccc(C)o3)C(CCO)C2)ccc1O (centres undefined),-3.7,-61.5*,-50.6,0.5,10.5
COc1ccc(CNC(=O)Cc2csc(NC(=O)Nc3ccccc3OC)n2)cc1,-0.7,9.5,-14.6,-0.3,-34.9*
CCc1cc(=O)oc2cc(C)cc(OCC(=O)N3CCC(C(=O)NC(C)C)(c4ccccc4)CC3)c12,-8.0,60.3,17.6,1.1,-37.5*
CC(=O)Nc1ccc(S(=O)(=O)NCCSCc2ccc(Cl)cc2Cl)cc1,-6.6,32.5,-4.1,14.7,-31.1*
CCc1ccc2oc(C(=O)N3CCN(c4ccccc4OC)CC3)cc(=O)c2c1,-4.3,5.0,-1.1,-0.1,8.4
CCN(CC)S(=O)(=O)c1ccc(S(=O)(=O)N2CCN(CCC#N)CC2)cc1,12.9,0.0,-6.7,1.9,0.4
COc1cccc(N2CCN(c3ccc4nnc(CCC(=O)Nc5ccc(OC)c(OC)c5)n4n3)CC2)c1,0.9,22.9,9.0,0.2,3.1
COc1cccc(/C=C/C(=C2/C(=O)N(c3ccccc3)N=C2C)c2ccccc2)c1OC,-6.1,3.4,3.0,2.5,2.7
CCOC(=O)C1CCC(CN(Cc2c(Cl)cccc2Cl)S(=O)(=O)c2ccc(F)cc2)CC1 (centres undefined),-1.0,nt,1.3,8.6,-38.0*
CCN(CC)CCN(C(=O)/C=C/c1cccs1)c1nc2ccc(F)cc2s1,-10.8,-70.8*,-17.9,5.6,10.7
CCOc1cccc(-c2nc3ccccc3c(=O)o2)c1,-2.2,nt,-6.9,-0.1,28.7
O=C(CC1Oc2ccccc2NC1=O)NC1CC1 (centres undefined),-4.0,nt,nt,2.1,-4.3
Cc1c(C(=O)OCC(=O)N2C(C)CCCC2C)oc2ccccc12 (centres undefined),-4.9,-11.2,4.2,2.5,7.7
Cc1ccc(SC(C)C(=O)N2CCC(C(N)=O)CC2)cc1 (centres undefined),-0.8,7.7,-0.3,-0.7,-3.8
